The values that follow come from the supplement of paper PMC13380429.

The structures appear in SMILES notation.

Experiment [1] deals with Vero E6 infected with SARS-CoV-2. Nature of the experiment: morphology score (similarity to uninfected cells); higher = more like uninfected cells. As to conditions: 24 h.
For experiment [2] the test system is unchanged. Nature of the experiment: SARS-CoV-2 infection rate relative to infected DMSO; higher = more infection, active = 60 or less. Particulars: 24 h.

`CC(C)(C(=O)NCC(F)(F)C(F)(F)F)C(=O)N[C@@H]1C(=O)Nc2ccccc2-c2ccccc21` (10 µM) returned a morphology score in experiment [1] of 0.217. Also, in experiment [2], the SARS-CoV-2 infection rate was 86% (inactive).
For `Cc1cc(C)c2c(c1)[C@@H](N(Cc1cc(C(F)(F)F)cc(C(F)(F)F)c1)c1nnn(C)n1)CCCN2C[C@H]1CC[C@H](C(=O)O)CC1` [evacetrapib] (10 µM), in that order: 0.0498 and 97% (inactive).
Regarding `Cc1cc(C(=O)N2Cc3cnn(C)c3Nc3ccccc32)ccc1CNC(=O)N1CCC[C@H]1C(=S)N1CCCN(C)CC1` (10 µM), the morphology score in experiment [1] was found to be 0.0545. Besides, the SARS-CoV-2 infection rate in experiment [2] was 110% (inactive).
In experiment [1], `O=c1ncccn1[C@@H]1O[C@H](CO)[C@@H](O)[C@H]1O` [zebularine] (10 µM) registered a morphology score of 0.0754. Also, the SARS-CoV-2 infection rate in experiment [2] was 104% (inactive).
For `Nc1ccncc1` [dalfampridine] (10 µM), in that order: 0.0807 and 103% (inactive).
For `CC(=O)Oc1ccccc1C(=O)Nc1ncc([N+](=O)[O-])s1` [nitazoxanide] (10 µM), in that order: 0.224 and 88% (inactive).
The like results for `CC1=C(C(=O)Nc2cc3cn[nH]c3cc2F)C(c2ccc(C(F)(F)F)cc2)CC(=O)N1` (stereo not drawn) (10 µM) were, in that order, 0.426 and 99% (inactive).
The compound `CS(=O)(=O)Nc1ccc2oc3c(OC(F)F)ccc(C(=O)Nc4c(Cl)cncc4Cl)c3c2c1` [oglemilast] (10 µM) had a morphology score in experiment [1] of 0.291. Further, the SARS-CoV-2 infection rate in experiment [2] is 92% (inactive).
For `OC[C@@H](O)[C@H]1O[C@@H]2O[C@H](C(Cl)(Cl)Cl)O[C@@H]2[C@H]1O` [chloralose] (10 µM), in that order: 0.162 and 103% (inactive).
Regarding `CCOC(=O)CNC(=O)[C@@H]1CCCN1C(=O)Cc1ccccc1` (10 µM), the morphology score in experiment [1] was -0.0562. The SARS-CoV-2 infection rate in experiment [2] is 104% (inactive).
In experiment [1], `O=C1C[C@@H](c2ccc(O)cc2)Oc2cc(O)ccc21` (10 µM) came in with a morphology score of 0.025. Also, in experiment [2], the SARS-CoV-2 infection rate was 110% (inactive).
As for `CC(=O)O[C@]1(C(C)=O)CC[C@H]2[C@@H]3C=C(C)C4=CC(=O)CC[C@@H]4[C@H]3CC[C@@]21C` [nomegestrol-acetate] (10 µM), the morphology score in experiment [1] stood at 0.147. Besides, the SARS-CoV-2 infection rate in experiment [2] is 95% (inactive).
As to `CC1(C)S[C@@H]2[C@H](NC(=O)[C@H](NC(=O)N3CCN(S(C)(=O)=O)C3=O)c3ccccc3)C(=O)N2[C@H]1C(=O)O` [mezlocillin] (10 µM), the morphology score in experiment [1] worked out at 0.0709. Moreover, the SARS-CoV-2 infection rate in experiment [2] is 97% (inactive).
In the case of `Clc1ccc2c(c1)N=C(N1CCNCC1)c1ccccc1N2` [desmethylclozapine] (10 µM), the morphology score in experiment [1] was 0.467. The SARS-CoV-2 infection rate in experiment [2] is 53.5% (active).
The like results for `O=C(CCc1ccc(O)cc1)c1c(O)cc(O)cc1O` [phloretin] (10 µM) were, in that order, 0.241 and 104% (inactive).
`Cc1ccc(Cl)c(Nc2ccccc2C(=O)O)c1Cl` [meclofenamic-acid] (10 µM): the morphology score in experiment [1] turned out to be 0.0323. For the same compound, the SARS-CoV-2 infection rate in experiment [2] was 108% (inactive).
`CN1C(=O)C[C@@H](C(=O)N[C@@H](Cc2c[nH]cn2)C(=O)N2CCC[C@H]2C(N)=O)NC1=O` [taltirelin] (10 µM) returned a morphology score in experiment [1] of 0.0707. Also, in experiment [2], the SARS-CoV-2 infection rate is 87% (inactive).
Consider `COc1ccc(-c2ccc(=N)n(CCCC(=O)O)n2)cc1` [gabazine] (10 µM), for which, in experiment [1], the morphology score was -0.176. In addition, the SARS-CoV-2 infection rate in experiment [2] is 103% (inactive).
For the compound `Fc1ccc2c(CCNCc3cccc(OCC(F)(F)C(F)F)c3)c[nH]c2c1` [idalopirdine] (10 µM), the morphology score in experiment [1] was -0.145. Further, in experiment [2], the SARS-CoV-2 infection rate is 114% (inactive).
`CCN(CC)C(C)C(=O)c1ccccc1` (stereo not drawn) [amfepramone] (10 µM) showed a morphology score in experiment [1] of 0.016. For the same compound, the SARS-CoV-2 infection rate in experiment [2] was 116% (inactive).
`CCN(CC)CCN(Cc1ccc(-c2ccc(C(F)(F)F)cc2)cc1)C(=O)Cn1c(SCc2ccc(F)cc2)nc(=O)c2c1CCC2` [darapladib] (0.833333 µM): the morphology score in experiment [1] was -0.0453. Also, the SARS-CoV-2 infection rate in experiment [2] is 106% (inactive).
Turning to `COc1ccc2[nH]c([S+]([O-])Cc3ncc(C)c(OC)c3C)nc2n1` (stereo not drawn) [tenatoprazole] (10 µM), in experiment [1], the morphology score was 0.162. The SARS-CoV-2 infection rate in experiment [2] is 105% (inactive).
The like results for `COc1cc2c(cc1O)CC[C@@H]1[C@@H]2CC[C@]2(C)[C@@H](O)CC[C@@H]12` [2-methoxyestradiol] (0.833333 µM) were, in that order, 0.00558 and 102% (inactive).
Take `N#CC(=C(/N)Sc1ccccc1N)/C(C#N)=C(/N)Sc1ccccc1N` (10 µM): the morphology score in experiment [1] was -0.197. For the same compound, in experiment [2], the SARS-CoV-2 infection rate was 113% (inactive).
In the case of `C[C@@]12C[C@@]3(O)O[C@@H](O1)[C@]1(COC(=O)c4ccccc4)[C@H]3C[C@@]12O[C@@H]1O[C@H](CO)[C@@H](O)[C@H](O)[C@H]1O` [paeoniflorin] (10 µM), in experiment [1], the morphology score amounted to 0.192. In addition, the SARS-CoV-2 infection rate in experiment [2] is 92.5% (inactive).
The compound `c1ccc(C2CC2)c(OCC2=NCCN2)c1` [cirazoline] (10 µM) gave a morphology score in experiment [1] of 0.0206. Further, the SARS-CoV-2 infection rate in experiment [2] is 102% (inactive).
Turning to `Cc1[nH]c2ccccc2c1CCNCc1ccc(/C=C/C(=O)NO)cc1` [panobinostat] (0.833333 µM), the morphology score in experiment [1] is -0.0995. Further, in experiment [2], the SARS-CoV-2 infection rate is 105% (inactive).
In experiment [1], `CC1(N2CCC(n3c([C@@H]4CCCNC4)nc4ccccc43)CC2)CCCCCCC1` (10 µM) came in with a morphology score of 0.62. In addition, the SARS-CoV-2 infection rate in experiment [2] was 22% (active).
Compound `COc1ccc(Nc2nccc(NCCO)n2)cc1` [cardiogenol-C] (10 µM) showed a morphology score in experiment [1] of 0.0849. In addition, in experiment [2], the SARS-CoV-2 infection rate was 100% (inactive).
